Data: PubChem BioAssay AID1220 (Sanford-Burnham Center for Chemical Genomics, 2008)
In all, about 190,000 compounds went through this assay and about 1,300 (0.68%) were called active. What follows is part of a selection rich in actives, with near analogues and random picks from the rest. Unmarked numbers belong to inactive results. No stated cut-off is given here; in the data, active means inhibition above about 50%; inactive means the rest.

molecular target: Mannose-6-phosphate isomerase (Homo sapiens) (UniProt P34949); experiment: MPI inhibition at elevated mannose 6-phosphate – biochemical, fluorescence intensity, high mannose 6-phosphate, primary screen (AID 1220); details: recombinant PMI enzyme, coupled fluorescence intensity; at 20 µM; stronger effect = higher value
Sequence (P34949 whole entry, looked up): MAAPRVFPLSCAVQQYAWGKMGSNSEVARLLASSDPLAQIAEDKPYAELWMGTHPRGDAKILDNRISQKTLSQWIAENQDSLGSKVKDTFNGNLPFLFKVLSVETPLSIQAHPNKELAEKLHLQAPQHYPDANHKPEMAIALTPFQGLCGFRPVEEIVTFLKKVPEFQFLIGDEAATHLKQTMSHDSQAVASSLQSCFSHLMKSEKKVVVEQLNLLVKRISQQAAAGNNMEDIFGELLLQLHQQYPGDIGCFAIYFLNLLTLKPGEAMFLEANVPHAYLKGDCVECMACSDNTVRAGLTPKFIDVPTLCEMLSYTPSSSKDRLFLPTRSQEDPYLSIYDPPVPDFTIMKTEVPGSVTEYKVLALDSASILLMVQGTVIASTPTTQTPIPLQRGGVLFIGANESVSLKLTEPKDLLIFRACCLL

Question: CC(C)(C)n1nnnc1SCC(=O)Nc1nn(-c2ccccc2)nc1C(N)=O was tested. Which inhibition did it give?
Answer: 0.7%

Question: CCC(C)C(NC(=O)c1ccc(Cl)cc1Cl)C(=O)O (stereo not given) was tested. Which inhibition did it give?
Answer: 1.7%

Question: How did the inhibition turn out when O=C(CN1C(=O)c2cccc3cccc(c23)C1=O)N1CCN(c2ccccn2)CC1 was run?
Answer: -1.5%

Question: With c1ccc2c(Nc3ccc4c(c3)OCCO4)c3c(nc2c1)CCC3 as the molecule, how does the inhibition read?
Answer: 12.8%

Question: For Cc1ccc(OCC(=O)c2cc(C)n(C3CC3)c2C)c([N+](=O)[O-])n1, which inhibition is on record?
Answer: 10.6%

Question: How did the inhibition turn out when CCN(CC)c1ccc(/C=C2/SC(=O)N(C(C)C)C2=O)o1 was run?
Answer: 51.9% (active)

Question: Which inhibition does the source give for Cc1ccc(-c2[nH]c(-c3ccccc3)nc2SCC(=O)NCC2CCCO2)cc1 (stereo not given) here?
Answer: 3.3%

Question: Which inhibition does the source give for CCCC(C(=O)NC1CCCC1)N(Cc1ccc2c(c1)OCO2)C(=O)c1snc(C(N)=O)c1N (stereo not given) here?
Answer: -8.2%

Question: O=C(CNC(=O)/C(=C\c1ccc(F)cc1)NC(=O)c1ccccc1)OCc1ccccc1 was tested. Which inhibition did it give?
Answer: 0.8%

Question: How did the inhibition turn out when O=C(CNc1cccc2ccccc12)N/N=C/c1ccc([N+](=O)[O-])o1 was run?
Answer: 60.4% (active)

Question: How did the inhibition turn out when O=C(Nc1ccc2nsnc2c1)N1CCCCCC1 was run?
Answer: 21.5%

Question: COCCOCCn1c(CCCO)nc2ccccc21 was tested. Which inhibition did it give?
Answer: -2.6%

Question: For CCc1ccc(C(=O)CN2C(=O)C(C)N(c3ccc(C)cc3)C2=O)cc1 (stereo not given), which inhibition is on record?
Answer: 4.9%

Question: For COc1ccc(CNCC(O)(c2ccc(Cl)cc2)c2ccc(Cl)cc2)cc1, which inhibition is on record?
Answer: 0%

Question: Which inhibition does the source give for Brc1ccc(/C=N/Nc2ccccn2)cc1 here?
Answer: -7.7%

Question: Which inhibition does the source give for Oc1ccc2oc3c(c2c1/C=N/n1cnnc1)CCCC3 here?
Answer: 9.3%

Question: With N#Cc1nc(-c2ccc(Cl)cc2)oc1N1CCCCC1 as the molecule, how does the inhibition read?
Answer: -8.5%

Question: How did the inhibition turn out when N#CC1=C(N)Oc2[nH]c(=S)[nH]c(=O)c2C12C(=O)Nc1ccccc12 (stereo not given) was run?
Answer: 46.2%

Question: Which inhibition does the source give for COC(=O)c1cn(CC(=O)NC2CCCCCC2)c2ccccc12 here?
Answer: 4.4%

Question: For Cc1ccc(O)c(N=CC2=C(O)c3ccccc3C2=O)c1, which inhibition is on record?
Answer: 15.3%

Question: How did the inhibition turn out when CCC(C)NS(=O)(=O)c1ccc(F)c(C(=O)Nc2c(F)cc(F)cc2Br)c1 (stereo not given) was run?
Answer: -19.4%

Question: Cc1ccccc1OCCOc1ccccc1C=C(C#N)C#N was tested. Which inhibition did it give?
Answer: 16.3%

Question: With O=C(Cn1c(NCCCO)nc2ccccc21)c1cccc(Br)c1 as the molecule, how does the inhibition read?
Answer: 4.9%

Question: How did the inhibition turn out when Cc1nn(-c2ccccc2)c(N2CCCC2)c1/C=N/NC(=O)c1ccccc1O was run?
Answer: -2.8%

Question: O=C(COC(=O)COc1ccccc1)Nc1ccccc1OC(F)F was tested. Which inhibition did it give?
Answer: -0.8%

Question: CCCn1c(C)cc(/C=C(\C#N)C(=O)OCC(=O)NC(=O)NC(C)(C)C)c1C was tested. Which inhibition did it give?
Answer: -3.7%

Question: For CC(C)Cc1ccc(/C=C/C(=O)N2CCCCC2)cc1, which inhibition is on record?
Answer: 9.7%

Question: Which inhibition does the source give for COc1ccc(S(=O)(=O)NC(CC(=O)NCC2CCCO2)c2ccco2)cc1 (stereo not given) here?
Answer: 8%

Question: O=C(O)C1Sc2[nH]c(=O)sc2C2c3cc(Cl)ccc3OC(=O)C12 (stereo not given) was tested. Which inhibition did it give?
Answer: 63.5% (active)

Question: How did the inhibition turn out when C#CCNC(=O)C1=C[C@@H](c2ccccc2)C[C@@H](OCc2ccc(CO)cc2)O1 was run?
Answer: 28.3%

Question: COc1cc(N/C=C2\CC(=O)NC(C)=C2C#N)cc(OC)c1OC was tested. Which inhibition did it give?
Answer: 70.9% (active)

Question: How did the inhibition turn out when COc1ccc(CNCC(O)(c2ccc(Cl)cc2)c2ccc(Cl)cc2)cc1OC was run?
Answer: 55.1% (active)

Question: Which inhibition does the source give for Nc1ccccc1C(=O)N(Cc1ccccc1)Cc1ccccc1 here?
Answer: -1.7%

Question: With Cc1cc(F)ccc1N1CCC(N2CCN(CCC(C)C)C(CCO)C2)CC1 (stereo not given) as the molecule, how does the inhibition read?
Answer: 4.2%

Question: With COc1ccc(NC(=O)/C(N=Nc2cc(S(=O)(=O)Nc3ccc(OC)cc3)ccc2OC)=C(\C)O)cc1 as the molecule, how does the inhibition read?
Answer: -1%

Question: For N#Cc1ccsc1NC(=O)CN1CCN(c2ccc(O)cc2)CC1, which inhibition is on record?
Answer: 54.7% (active)

Question: Which inhibition does the source give for CCN1CCN(c2cc(C)c3cc(NC(=O)c4ccc(Br)o4)ccc3n2)CC1 here?
Answer: -5.1%

Question: For N#CC1=C(N)OC2=C(C(=O)CC(c3ccccc3)C2)C1c1ccoc1 (stereo not given), which inhibition is on record?
Answer: -1.4%

Question: With CC(C)CC(=O)NC(c1ccccc1Cl)c1c(O)ccc2ccccc12 (stereo not given) as the molecule, how does the inhibition read?
Answer: 6.9%

Question: For O=[N+]([O-])c1ccc(O)c(C=Nc2cccc3ncccc23)c1, which inhibition is on record?
Answer: 52.5% (active)

Question: How did the inhibition turn out when O=C(NCCN1CCOCC1)c1ccc2ccccc2c1 was run?
Answer: -3.6%

Question: CCN(CC)S(=O)(=O)c1cccc(NC(=O)c2cc(=O)[nH]c3ccccc23)c1 was tested. Which inhibition did it give?
Answer: 4.5%

Question: Which inhibition does the source give for CCOc1ccccc1NC(=O)COC(=O)C(CC)c1ccccc1 (stereo not given) here?
Answer: 64.5% (active)

Question: How did the inhibition turn out when CCCCCCC(=O)N=Nc1c(O)[nH]c2ccc([N+](=O)[O-])cc12 was run?
Answer: 1.3%

Question: How did the inhibition turn out when Cc1cnc(NC(=O)CC2CCCC2)s1 was run?
Answer: -13.1%

Question: CC(C)(C)CC(C)(C)c1ccc(O)c(CN2CCN(CCC#N)CC2)c1 was tested. Which inhibition did it give?
Answer: 4.7%

Question: COc1ccc(C)cc1NC(=O)c1ccoc1C was tested. Which inhibition did it give?
Answer: 3.7%

Question: Which inhibition does the source give for CC(C)C(NC(=O)c1ccc(Br)cc1)C(=O)NC1=NCCS1 (stereo not given) here?
Answer: -3%

Question: For COc1cc(C(=O)O/N=C(\N)c2ccncc2)cc(OC)c1OC, which inhibition is on record?
Answer: -11.7%

Question: O=C(CCN1C(=O)c2cccnc2C1=O)NC1CCCCCC1 was tested. Which inhibition did it give?
Answer: 9.7%

Question: Which inhibition does the source give for CCC(C(=O)Nc1cnccn1)c1ccccc1 (stereo not given) here?
Answer: 4%

Question: COC(=O)CCCCC1SCC2NC(=O)NC21 (stereo not given) was tested. Which inhibition did it give?
Answer: -4.5%

Question: How did the inhibition turn out when COc1cc(C(=O)O/N=C2\CCCc3c2ccc(OC)c3[N+](=O)[O-])cc(OC)c1OC was run?
Answer: 13.8%

Question: Cc1noc(C)c1COC(=O)COc1ccc(C#N)cc1 was tested. Which inhibition did it give?
Answer: -4.4%

Question: For O=C(CN1C(=O)NC2(CCCCCC2)C1=O)NC1CCCCCCC1, which inhibition is on record?
Answer: -3.9%

Question: Which inhibition does the source give for CCOC(=O)c1nn(-c2ccc(C)cc2)cc1O here?
Answer: 1.2%

Question: How did the inhibition turn out when CCCCN1C(=O)/C(=C/C=C2\SCCN2C)SC1=S was run?
Answer: 53.5% (active)

Question: For CC1(C)CC(=O)C=C(Nc2ccccc2O)C1, which inhibition is on record?
Answer: 7.6%

Question: Which inhibition does the source give for COC(=O)COc1ccc(S(=O)(=O)N2CCN(c3ccccc3)CC2)cc1 here?
Answer: -8.3%

Question: How did the inhibition turn out when Cc1cccc(OCC(=O)O/N=C(\N)Cc2cccs2)c1 was run?
Answer: 0%

Question: For CCOc1cc(C(N)=O)cc(Cl)c1OCC, which inhibition is on record?
Answer: 1.7%

Question: For O=C(CCNc1ccc(F)cc1)c1cccc([N+](=O)[O-])c1, which inhibition is on record?
Answer: 48.4%

Question: With O=C(Nc1ccc(N2CCOCC2)cc1)c1ccccc1SCC(=O)N1CCCC1 as the molecule, how does the inhibition read?
Answer: 4.1%

Question: For O=C(CN1CC(=O)Oc2ccccc21)OCC(=O)c1ccccc1, which inhibition is on record?
Answer: 11.2%

Question: CCOc1ccc(OCCCCNC(C)(C)C)cc1 was tested. Which inhibition did it give?
Answer: 58.8% (active)

Question: CN(C)S(=O)(=O)c1ccc(NC(=O)N2CCOCC2)cc1 was tested. Which inhibition did it give?
Answer: -1.8%

Question: With Cc1ccc(-n2nc(C)c(/C=N/NC(=O)c3cccnc3)c2Cl)cc1 as the molecule, how does the inhibition read?
Answer: 15.6%

Question: With CC(C)/C=C1\CCCCC1N(C)C(=O)NC(C)C (stereo not given) as the molecule, how does the inhibition read?
Answer: 2.9%

Question: With Cc1ccc(CN2CCN(/N=C/c3ccc(Cl)c([N+](=O)[O-])c3)CC2)cc1 as the molecule, how does the inhibition read?
Answer: 15.3%

Question: Cc1cc(C)nc(NC(=O)c2csnn2)c1 was tested. Which inhibition did it give?
Answer: -2.9%

Question: With CCSc1nnc(NC(=O)CSc2nc(CC)nc3c2c(=O)n(C)c(=O)n3C)s1 as the molecule, how does the inhibition read?
Answer: 6.7%

Question: Which inhibition does the source give for COC(=O)CN1C(=O)C2(C(C#N)=C(N)Oc3c2c(C)nn3-c2ccccc2)c2ccccc21 (stereo not given) here?
Answer: 58.9% (active)

Question: For COc1cc(SC)ccc1C(=O)Nc1ccc(Cl)cn1, which inhibition is on record?
Answer: 2.4%

Question: With O=C(O)Cn1c2c(c3ccccc31)CCCC2 as the molecule, how does the inhibition read?
Answer: 58.5% (active)

Question: How did the inhibition turn out when COc1ccc(-c2noc(-c3cccnc3)n2)cc1OC was run?
Answer: -11.6%

Question: How did the inhibition turn out when C/C(CC(=O)N1CCN(C=O)CC1)=N\NC(=O)c1ccc(Cl)cc1 was run?
Answer: 3.6%

Question: How did the inhibition turn out when CCN(CC)C1=CC2=CC(=C(C#N)C#N)CCC2CC1 (stereo not given) was run?
Answer: 50.6% (active)

Question: How did the inhibition turn out when Cc1c(NC(=O)CN2CCN(c3ccc(O)cc3)CC2)c(=O)n(-c2ccccc2)n1C was run?
Answer: 53% (active)

Question: With CCOc1cc(NC(=S)NCCCN2CCOCC2)c(OCC)cc1NC(=O)c1cccs1 as the molecule, how does the inhibition read?
Answer: 56.1% (active)

Question: CC(C)(C)NC(=O)COC(=O)Cc1ccc(Cl)cc1 was tested. Which inhibition did it give?
Answer: -0.9%

Question: CCCn1c(CNc2ccccc2O)nc2ccccc21 was tested. Which inhibition did it give?
Answer: 34.6%

Question: How did the inhibition turn out when O=C(NCc1cccnc1)c1ccc(COc2ccccc2Br)o1 was run?
Answer: 11.6%

Question: O=C(NC(=S)Nc1cccc2cnccc12)c1ccccc1 was tested. Which inhibition did it give?
Answer: 54.7% (active)

Question: How did the inhibition turn out when O=[N+]([O-])c1ccc(/C=N/Nc2nc(N3CCOCC3)nc(N3CCOCC3)n2)cc1 was run?
Answer: -1.5%

Question: With CCC(CC)c1nnc(NC(=O)c2c(C)nn(Cc3ccccc3Cl)c2C)s1 as the molecule, how does the inhibition read?
Answer: 3%

Question: For CCC(C)(C(=O)NC1CCCC1)N(Cc1cccs1)C(C)=O (stereo not given), which inhibition is on record?
Answer: 0.2%

Question: How did the inhibition turn out when COc1ccc(-n2c(C)cc(C(=O)COc3ccc(C)nc3[N+](=O)[O-])c2C)cc1 was run?
Answer: 41%

Question: How did the inhibition turn out when O=C(CSc1nnc(SCc2ccccc2)s1)N/N=C/C=C\c1ccco1 was run?
Answer: -23%

Question: Which inhibition does the source give for CCN(CC)C(=O)c1ccc2c(c1[N+](=O)[O-])C(=O)c1ccccc1C2=O here?
Answer: 29.5%

Question: NC1=Nc2cccc3cccc1c23 was tested. Which inhibition did it give?
Answer: 60% (active)

Question: How did the inhibition turn out when COc1ccc2ccccc2c1C1CC(=O)N2CN(C)CSC2=C1C#N (stereo not given) was run?
Answer: 68.7% (active)

Question: COc1ccc(OCC(=O)Nc2ccc3c(c2)nc2n3CCSC2)cc1 was tested. Which inhibition did it give?
Answer: 7.8%

Question: With CCNC(=O)/C(=C\C=C\c1ccccc1)NC(=O)c1ccc(Br)o1 as the molecule, how does the inhibition read?
Answer: -11.4%

Question: COc1ccc(N2CC(NC(=O)Nc3ccccc3)CC2=O)cc1 (stereo not given) was tested. Which inhibition did it give?
Answer: -16.3%

Question: With CCOC(=O)c1c(C)oc2c1c(C(c1cccnc1)N1CCOCC1)c(O)c1ccccc12 (stereo not given) as the molecule, how does the inhibition read?
Answer: 58% (active)

Question: CCCCn1c2nc3ccccc3nc2c2c(=N)oc(C)nc21 was tested. Which inhibition did it give?
Answer: 30.1%

Question: How did the inhibition turn out when CCOC(=O)Nc1cc(OC)c(OC)cc1Cc1nccc2cc(OC)c(OC)cc12 was run?
Answer: -1.9%

Question: Which inhibition does the source give for Cc1ccc(S(=O)(=O)Nc2cccc3cccnc23)cc1 here?
Answer: 16.3%

Question: O=C(COC(=O)c1cccnc1)Nc1ccc2c(c1)OCO2 was tested. Which inhibition did it give?
Answer: 17.6%

Question: Which inhibition does the source give for S=C(c1ccc(-c2ccc(Cl)c(Cl)c2)o1)N1CCOCC1 here?
Answer: -7.4%
